This is part of a sample that, as a whole, favours compounds with a hit. Of some 83,000 tested, about 20% had one in any assay.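 48-hour exposure, single concentration, 96-well plates; percent growth endpoint where 0 means no net growth. Active: below 10.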 A number with no mark means an inactive call. Calls of active or inactive are those of the source.

For eleven molecules, growth results are on record in PubChem BioAssay (NCI).

Some test systems named below: NCI-H23 lung; NCI-H226 lung; NCI-H322M lung; HOP-62 NSCLC; NCI-H460 lung; HOP-92 NSCLC; NCI-H522 lung; A549/ATCC NSCLC; 786-0 renal; COLO 205 colon.
Common to all, as to experiment: NCI-60 one-dose screen, 48 h (100 = growth as untreated, 0 = no growth, -100 = all killed)
What all share (details): 10 µM unless noted

For the molecule `Cc1cc(N=C2NC(=O)CS2)n[nH]1`, the growth in the assay with NCI-H23 lung was 110%; with NCI-H226 lung it was 132%; in the assay with NCI-H322M lung, 95.5%; in the assay on HOP-62 NSCLC, 116%; in the assay with NCI-H460 lung it was 113%; in the assay with HOP-92 NSCLC it was 115%. Also, the growth in the assay with NCI-H522 lung was 103%; with A549/ATCC NSCLC it was 109%; with 786-0 renal, 103%; in the assay with COLO 205 colon, 108%.

Turning to `COc1cc(CNC(=O)/C=C/c2ccc3c(c2)OCO3)ccc1OCc1cn(-c2cccc(C(F)(F)F)c2)nn1`, the growth in the assay on NCI-H23 lung is 1.63% (active); in the assay on NCI-H226 lung, -44.8% (active); in the assay on NCI-H322M lung it was 26.4%; in the assay on HOP-62 NSCLC it was 1.47% (active); with NCI-H460 lung it was 29.2%; in the assay on HOP-92 NSCLC, -37.5% (active). Besides, the growth in the assay with NCI-H522 lung is 27%; in the assay with A549/ATCC NSCLC, -3.39% (active); in the assay with 786-0 renal it was -44.7% (active); in the assay with COLO 205 colon it was 25.3%.

In the case of `COc1cc2oc(-c3cccc(C(=O)Nc4ccc(Cl)cc4)c3)cc(=O)c2c(OCCNC(=O)[C@@H](N)CCC(=O)O)c1OC`, the growth is 88.2% in the assay with NCI-H23 lung; 86.6% in the assay with NCI-H226 lung; 79.8% in the assay on NCI-H322M lung; 81.9% in the assay on HOP-62 NSCLC; 63.2% in the assay with NCI-H460 lung; 63% with HOP-92 NSCLC. Further, the growth with NCI-H522 lung is 82.8%; in the assay with A549/ATCC NSCLC it was 103%; with 786-0 renal, 60.6%; in the assay with COLO 205 colon it was 70.6%.

Consider `O=C(Cn1c(/C=C/c2cccc([N+](=O)[O-])c2)nc2ccccc2c1=O)Nc1ccccc1`, for which the growth in the assay on NCI-H23 lung was 77.2%; in the assay on NCI-H226 lung, 75.7%; with NCI-H322M lung, 83.9%; in the assay with HOP-62 NSCLC, 53.6%; in the assay with NCI-H460 lung it was 67.2%; in the assay with HOP-92 NSCLC, 64.2%. In addition, the growth was 91.8% with NCI-H522 lung, 56.1% in the assay on A549/ATCC NSCLC, 59.6% with 786-0 renal and 81.1% with COLO 205 colon.

With `CNC(=O)c1cccc(NC(=O)c2ccc3c(c2)nnn3/C(C#N)=C/c2ccccn2)c1`, the growth was -39.3% (active) with NCI-H23 lung; -97.4% (active) in the assay with NCI-H226 lung; 91.8% in the assay on NCI-H322M lung; 82.7% with HOP-62 NSCLC; 51.5% with NCI-H460 lung; -29.5% (active) with HOP-92 NSCLC. For the same molecule, the growth was -90% (active) in the assay with NCI-H522 lung, 83.2% with A549/ATCC NSCLC, -95.9% (active) in the assay on 786-0 renal and -86.6% (active) with COLO 205 colon.

Regarding `NS(=O)(=O)c1ccc(-n2cc(-c3cccc(NC(=O)c4cc(N5CCOCC5)cc(C(F)(F)F)c4)c3)nn2)cc1`, the growth in the assay with NCI-H23 lung is 54.7%; in the assay on NCI-H226 lung, 26.2%; in the assay with NCI-H322M lung it was 71.4%; with HOP-62 NSCLC, 12.9%; in the assay on NCI-H460 lung it was 64.3%; with HOP-92 NSCLC, 9.47% (active). In addition, the growth is 38.2% with NCI-H522 lung, 76.7% with A549/ATCC NSCLC, 44.9% in the assay on 786-0 renal and 76.9% in the assay on COLO 205 colon.

Turning to `COc1ccc(C(=O)/C=C/c2ccc(Cl)c(Cl)c2)cc1S(N)(=O)=O`, the growth was -23.6% (active) in the assay on NCI-H23 lung; 25.5% in the assay on NCI-H226 lung; 21.3% in the assay with NCI-H322M lung; -47.1% (active) with HOP-62 NSCLC; 7.22% (active) in the assay with NCI-H460 lung; 31.2% in the assay with HOP-92 NSCLC. In addition, the growth in the assay with NCI-H522 lung is -47.2% (active); in the assay on A549/ATCC NSCLC, 11.2%; with 786-0 renal, -94.4% (active); in the assay on COLO 205 colon, -75.9% (active).

On to `Cc1ccc2c(N)c(C(=O)Nc3ccc(OC(F)(F)F)cc3)sc2n1`, for which the growth in the assay on NCI-H23 lung was 47.6%; with NCI-H226 lung, 47%; in the assay with NCI-H322M lung, 82.5%; with HOP-62 NSCLC, 68.4%; with NCI-H460 lung it was 77.8%; in the assay on HOP-92 NSCLC it was 59.1%. Moreover, the growth in the assay with NCI-H522 lung was 66.7%; in the assay with A549/ATCC NSCLC, 75.7%; with 786-0 renal it was 97.5%; in the assay with COLO 205 colon it was 92.4%.

Turning to `CN(C)c1ccnc(CNCCSC2(c3ccc(C(F)(F)F)cc3)c3ccccc3CCc3ccccc32)c1`, the growth was -31.8% (active) with NCI-H23 lung; -31.6% (active) with NCI-H226 lung; 8.82% (active) in the assay with NCI-H322M lung; -57.8% (active) with HOP-62 NSCLC; -80.5% (active) in the assay with NCI-H460 lung; -17.7% (active) with HOP-92 NSCLC. For the same molecule, the growth in the assay on NCI-H522 lung is -82.6% (active); in the assay with A549/ATCC NSCLC, -27.6% (active); with 786-0 renal it was -6.83% (active); with COLO 205 colon, -83.7% (active).

Regarding `CCOC(=O)C1=C(N)N(c2ccccc2)C2=C(C(=O)CC(C)(C)C2)C1c1cccc(Cl)c1Cl` (stereo not given), the growth is 69.7% in the assay with NCI-H23 lung; 40.3% in the assay on NCI-H226 lung; 77.8% in the assay with NCI-H322M lung; 40.8% in the assay on HOP-62 NSCLC; 61% with NCI-H460 lung; -0.828% (active) in the assay on HOP-92 NSCLC. The growth in the assay on NCI-H522 lung is 74.9%; in the assay on A549/ATCC NSCLC, 60.6%; in the assay on 786-0 renal, 67.7%; with COLO 205 colon it was 80.6%.

Consider `CCCCCCCCc1ccc(C(=O)Nc2cccc(P(=O)(O)O)c2)cc1`, for which the growth with NCI-H23 lung is 96.7%; in the assay on NCI-H226 lung, 97.4%; with NCI-H322M lung, 103%; in the assay on HOP-62 NSCLC, 111%; in the assay with NCI-H460 lung, 107%; in the assay with HOP-92 NSCLC it was 114%. The growth with NCI-H522 lung was 112%; with A549/ATCC NSCLC, 99.9%; in the assay on 786-0 renal, 104%; in the assay with COLO 205 colon, 113%.
